Bioassay records (PubChem BioAssay)
Only a selection was taken, and hits are over-represented in it overall.
U2OS ROS induce – ROS inducers in U2OS cancer cells, primary screen, cell-based, H2DCF-DA fluorescence | U2OS ROS induction | ROS induction (% of piperlongumine), % at 10 µM | 46,000 tested, 2% active; in the data active = ROS induction above about 79%, passing the limit was not always enough
Of the large screens only hits and unclear results are named; the others gave an inactive call.

C[C@@H]1CN([C@@H](C)CO)C(=O)Cc2cc(NS(=O)(=O)c3ccccc3)ccc2O[C@@H]1CN(C)S(=O)(=O)c1ccc(F)cc1	none
N#CC(C(=O)NCc1ccco1)c1ccccc1 (stereo not given)	none
COc1ccc2c(c1)c(=O)oc1cc(O)ccc12	none
COc1ccc(NC(=O)N(C)C[C@H]2Oc3ccc(NC(=O)NC(C)C)cc3CC(=O)N([C@@H](C)CO)C[C@@H]2C)cc1	none
COc1ccc([Si](C)(C)[C@@H]2[C@@H](CCn3cc(CCO)nn3)O[C@]3(C(=O)N(Cc4cccc(N5CCOC5=O)c4)c4ccccc43)[C@H]2C)cc1	U2OS ROS induce 116
COC(=O)c1ccccc1NC(=O)CCSc1ccc(C)cc1	none
COc1ccc([N+](=O)[O-])cc1NC(=O)CN(c1ccccc1Br)S(C)(=O)=O	none
C=CCN(C(=O)CSc1nc2[nH]ncc2c(=O)n1-c1cccc2ccccc12)c1ccccc1	none
O=c1cc(CSc2n[nH]c(-c3cccs3)n2)c2ccc(O)cc2o1	none
COCCOC(=O)N1C(=O)[C@@]2(c3cc(C#Cc4ccc(OC)cc4)ccc31)[C@H](C(N)=O)[C@H]1C(=O)O[C@H](c3ccccc3)[C@H](c3ccccc3)N1[C@@H]2c1ccccc1OCCO	none
O=C(CCCCCCC(=O)Nc1ccccc1O)NN=C1CCCCCC1	none
Cc1ccc(NS(=O)(=O)c2cccc(C(=O)Nc3ccccc3C(=O)O)c2)cc1C	none
C[C@@H]1CN([C@@H](C)CO)C(=O)Cc2cc(NC(=O)Cc3cn(C)c4ccccc34)ccc2O[C@@H]1CN(C)Cc1ccc(C(=O)O)cc1	none
O=C(NO)c1ccc(C(=O)N/N=C/c2cc3c(cc2Br)OCO3)cc1	none
COc1ccc(NC(=O)COc2ccccc2OC)cc1OC	none
O=C1O[C@H](c2ccccc2)[C@H](c2ccccc2)N2[C@H]1[C@@H](C(=O)N1CCN(c3ncccn3)CC1)[C@]1(C(=O)Nc3ccc(C#CCCO)cc31)[C@H]2c1ccc(OCCO)cc1	none
COc1ccc(-c2nnc(SCC(=O)Nc3ccc(Br)cc3C(C)C)o2)cc1	none
C=CCN(C(=O)CSc1nc2c(sc3ccccc32)c(=O)n1Cc1cccnc1)c1ccccc1	U2OS ROS induce 154.1
C=CCn1c(=N)c(C#N)cc2c(=O)n3ccccc3nc21	none
C[C@@H]1CN([C@H](C)CO)C(=O)Cc2cc(NC(=O)Cc3cn(C)c4ccccc34)ccc2O[C@@H]1CN(C)C	none
Cc1noc(C)c1NC(=O)Nc1ccc2c(c1)CC(=O)N([C@H](C)CO)C[C@@H](C)[C@@H](CN(C)S(=O)(=O)c1cccs1)O2	U2OS ROS induce 106
Cc1cc(C)c2nc(NC3=NC(c4ccccc4)CC(=O)N3)nc(C)c2c1 (stereo not given)	U2OS ROS induce 114
C[C@H](CO)N1C[C@H](C)[C@@H](CN(C)Cc2ccc(Oc3ccccc3)cc2)Oc2ccc(NS(=O)(=O)c3cn(C)cn3)cc2C1=O	none
C[C@@H]1CN([C@H](C)CO)C(=O)c2cc(NS(=O)(=O)c3cn(C)cn3)ccc2O[C@H]1CN(C)CC1CCCCC1	none
C[C@H](CO)N1C[C@H](C)[C@H](CN(C)Cc2ccc(Oc3ccccc3)cc2)Oc2ccc(NC(=O)Cc3cn(C)c4ccccc34)cc2CC1=O	none
Cc1cc(NC(=O)C2CCCCC2C(=O)O)ccc1NC(=O)c1ccccc1 (stereo not given)	U2OS ROS induce 126.3
CC(C)c1ccc(NC(=S)N(Cc2ccccc2)C(C)C)cc1	none
O=C(O)c1cccc(S(=O)(=O)NCC2CCCO2)c1 (stereo not given)	none
COc1ccc(NC(=O)C2CCCCC2C(=O)O)cc1OC (stereo not given)	none
COc1cccc(C(=O)Nc2ccc(NC(=O)C3CCCCC3C(=O)O)cc2)c1 (stereo not given)	none
CSc1sc(C(=O)Sc2ccccc2)cc1S(=O)(=O)C(C)C	U2OS ROS induce 80
O=c1c2ccccc2n2c(-c3ccccc3)nnc2n1CCc1ccccc1	none
C(=N\n1cnnc1)/c1ccco1	none
Cc1noc(C)c1S(=O)(=O)N(C)C[C@@H]1Oc2ccc(NC(=O)NC3CCCCC3)cc2CC(=O)N([C@@H](C)CO)C[C@@H]1C	none
O=C(CSc1nnnn1-c1ccccc1)Nc1cc(Cl)c(Cl)cc1Cl	none
C=CCN1C(=O)C2(C(C#N)=C(N)Oc3c2c(=O)oc2ccccc32)c2ccccc21 (stereo not given)	none
CSc1sc(C(=O)Sc2ccccc2)c2c1S(=O)(=O)N(C)c1ccccc1-2	none
Cc1ccc(S(=O)(=O)Nc2ccc3c(c2)CC(=O)N([C@H](C)CO)C[C@@H](C)[C@@H](CN(C)S(=O)(=O)c2ccc(Cl)cc2)O3)cc1	U2OS ROS induce 94
Cc1nn(C)cc1CNC(=O)c1cnn2c(C(F)F)cc(C3CC3)nc12	none
